Results on 98 compounds are retold here after PubChem BioAssay AID492997 (Johns Hopkins Ion Channel Center, 2010).

One may read the inhibition as the drop in the measured response relative to a control, in per cent.

The whole screen tested about 4,900 compounds, of which about 2,000 (41%) were called active.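 How the source made its calls: active means thallium signal drop beyond 5 SD of the untreated control mean, on both duplicate plates; inactive means the rest.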 So high a share suggests a set chosen from earlier hits. Only a sample is shown.

A short description of the assay: thallium flux in non-induced HEK293 cells, confirmation, counter-screen for KCNK9 inhibitor project, cell-based, second counter screen, non-induced KCNK9-HEK293 (AID 492997).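 On inhibition: plate controls were buffer only IC0 wells for no effect and SID17386958 at its maximal inhibitory level for full effect.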 As to conditions: non-induced KCNK9-HEK293, FluxOR thallium flux, at 10 µM; hits give high values. For orientation: The purpose of a counterscreen is to sort out artefacts and off-target activity.
As to `CCCOc1ccc2c3c(c(=O)oc2c1OCCC)CCC3`, the inhibition was 48.5% (active). In the case of `Cc1cccc(NC(=O)c2sc3nc4c(c(-c5ccco5)c3c2N)CCC4)c1` it was 38.5% (active); in that of `c1ccc(C(c2ccccc2)N2CCN(Cc3nnnn3C3CCCCC3)CC2)cc1`, 29% (active). In the case of `O=C(C[C@H]1C(=O)N(c2ccc(F)c(F)c2)C[C@@H]1Cc1ccccc1)Nc1ccccc1` it was 37% (active); in that of `O=C1/C(=C/c2ccc(F)cc2)SC(=S)N1NS(=O)(=O)c1ccccc1`, “inactive”; in that of `COc1ccc(-c2oc(/N=C/N3CCCC3)c(C#N)c2-c2ccc(OC)cc2)cc1`, “inactive”. Regarding `CC(C)(C)C1CCC(C(=O)NCC(c2cccs2)N2CCOCC2)CC1` (stereo not drawn), the inhibition entry is “inactive”. As for `C=CCOc1ccc(/C=N/NC(=O)C(C)Sc2ccccn2)cc1OCC` (stereo not drawn), the inhibition was 39% (active).

Consider `COc1cccc(-c2cc3nc4c(c(N5CCC6(CC5)OCCO6)n3n2)CCCC4)c1`, for which the inhibition is 27% (active).

Take `CC(C)(C)SCCSC1=CC(=O)CC(c2ccccc2)C1` (stereo not drawn): the inhibition entry was “inactive”. In the case of `COc1ccc(C(C)=O)cc1COc1ccc(Cl)c(C)c1` it was 37% (active); in that of `CC(C)(C)NC(=O)NC(=O)CN1CCC(Cc2ccccc2)CC1`, “inactive”. For `Fc1ccc(Cn2nnnc2C(c2cccs2)N2CCCCCC2)cc1` (stereo not drawn), the inhibition is 30.5% (active). Turning to `O=C(COC(=O)/C(=C/c1cccs1)c1cccs1)NCc1ccccc1Cl`, the inhibition was 31% (active). Next, `O=S(=O)(c1ccc(F)cc1)N1CCN(Cc2ccccc2C(F)(F)F)CC1`: “inactive”. Next, `O=C(Nc1cc(Cl)cc(Cl)c1)C(NCCCO)c1ccccc1` (stereo not drawn): 29% (active). In the case of `COc1cc(Cl)c(C)cc1NC(=O)CSc1nnc(-c2ccco2)n1CC(C)C`, the inhibition is 25.5% (active).

Regarding `CCOC(=O)C(C)Sc1nc2ccccc2c(=O)n1CC1CCCCC1` (stereo not drawn), the inhibition was 31.5% (active). On to `Cc1cccc(N(C)C(=O)CN2C(=O)COc3ccc(S(=O)(=O)N4CCCCCC4)cc32)c1`, for which the inhibition result is “inactive”. With `COC(=O)c1cc(NC2c3ccccc3C(=O)N2c2ccc(Cl)cn2)cc(C(=O)OC)c1` (stereo not drawn), the inhibition is 28.5% (active).

For `CN(CCOc1ccccc1)C(=O)c1cc(COc2c(F)cccc2F)on1`, the inhibition entry was “inactive”. In the case of `O=C(Nn1c(SCc2ccc([N+](=O)[O-])cc2)nc2ccccc2c1=O)c1ccc(F)cc1` it was “inactive”; in that of `CCCCC(=O)Nc1ccccc1N1CCN(c2ccc(F)cc2)CC1`, 43% (active); in that of `COc1ccc(C(CCN(Cc2ccc(OC)c(OC)c2)C(=O)CCl)c2ccccc2)cc1` (stereo not drawn), “inactive”.

`CCCCN(CC)C(=O)C1CCCN(S(=O)(=O)c2cccc3nsnc23)C1` (stereo not drawn): the inhibition entry was “inactive”. Consider `CCC1(C)Cc2c(sc3[nH]c(=S)n(Cc4ccccc4)c(=O)c23)CO1` (stereo not drawn), for which the inhibition entry is “inactive”. In the case of `CCCSc1nc(NCc2ccco2)c2c3c(sc2n1)COC(C)(CC)C3` (stereo not drawn), the inhibition was 38.5% (active). In the case of `CC(C)N(C(=O)CSc1nc(COc2ccccc2)nc2ccccc12)C(C)C` it was 29.5% (active); in that of `O=C1/C(=C/c2ccc3c(c2)OCO3)CCC/C1=C\c1ccc2c(c1)OCO2`, “inactive”; in that of `O=C(Nc1nnc(SCc2ccc(Cl)cc2Cl)s1)C1COc2ccccc2O1` (stereo not drawn), “inactive”. In the case of `CSc1cccc(NC(=S)N(C(C)C)C(C)c2ccccn2)c1` (stereo not drawn) it was 24.5% (active); in that of `COc1cccc(-c2nn(C)c3sc(C(=O)N4CCN(c5ccccc5)CC4)cc23)c1`, “inactive”; in that of `CCc1cccc(C)c1N(C(=O)Cn1c(CO)nc2ccccc21)C(C)COC` (stereo not drawn), 33% (active). Next, `O=C(Nc1ccc2c(c1)CCC2)c1cccc(S(=O)(=O)Nc2ccccc2Cl)c1`: “inactive”; `COC(=O)Cn1cnc2scc(-c3ccc(C)c(C)c3)c2c1=O`: “inactive”. For the compound `COCCNc1cc(-c2ccccc2)nc2cc(-c3cccc(F)c3)nn12`, the inhibition was 30% (active). As for `COc1ccccc1NC(=O)CSc1nc2sc(C)c(C)c2c(=O)n1Cc1ccco1`, the inhibition was 38.5% (active). In the case of `CN(C)S(=O)(=O)N1CCC(Oc2cccc(C(=O)NCCCC3CCCC3)c2)CC1` it was “inactive”; in that of `Cc1onc(-c2ccc(Cl)cc2)c1-c1ccnn1S(=O)(=O)c1ccc(Cl)cc1`, 46.5% (active); in that of `O=C(COc1ccc(Cl)cc1Cl)N/N=C/c1ccccn1`, “inactive”. Take `COc1cccc(COc2ccc(N(C)S(=O)(=O)c3ccccc3)cc2)c1`: the inhibition is 49.5% (active). Turning to `CCCCCCCCCCOC(=O)Cn1c(COc2ccc(C)cc2)[n+](C)c2ccccc21`, the inhibition result is “inactive”. Next, `Cc1c(C(=O)Nc2ccccn2)oc2ccc(Br)cc12`: 29.5% (active). Next, `Cc1ccc(OS(=O)(=O)c2ccc(-c3csc(C)n3)s2)c(C)c1`: “inactive”; `COc1ccc(OC)c(-c2csc(-c3cccs3)n2)c1`: 26.5% (active). Turning to `Cc1cccc(C(=O)Nc2ccccc2N2CCN(c3ccc(F)cc3)CC2)c1`, the inhibition was 29.5% (active). As to `CC(Oc1ccc2ccccc2c1)C(=O)NNC(=S)NC(=O)c1ccco1` (stereo not drawn), the inhibition entry is “inactive”. For the compound `O=C1CC(c2ccccc2)=NN1c1ccc([N+](=O)[O-])cc1`, the inhibition entry is “inactive”. Next, `CN(c1ccccc1)S(=O)(=O)c1cccc(NC(=O)Cc2c(F)cccc2Cl)c1`: 23.5% (active); `COc1cc(NC(=S)NCCSc2ccc(C)cc2)cc(OC)c1`: 24% (active); `Clc1ccc(Cl)c(Oc2ccc(Oc3nc(Cl)ccc3Cl)cc2)n1`: “inactive”.

Consider `O=C(NC(=S)Nc1ccccc1C(=O)O)c1ccc(-c2ccc(Br)cc2)o1`, for which the inhibition result is “inactive”. In the case of `FC(F)(F)c1cc(-c2ccco2)nc(NCc2ccc(Cl)cc2)n1` it was 60.5% (active); in that of `O=C1c2ccccc2S(=O)(=O)N1CC(O)Cn1c2ccccc2c2ccccc21` (stereo not drawn), “inactive”.

As for `COc1cccc(COC(=O)C2CCN(S(=O)(=O)c3ccc(Cl)cc3)CC2)c1OC`, the inhibition result is “inactive”. Take `CCOC(=O)c1c(NC(=O)CCCN2CCOCC2)sc2c1CC(C)(C)OC2`: the inhibition result is “inactive”. `COc1ccc(C(=O)C2CCCN(C(=O)c3ccc(OC)o3)C2)c(C)c1` (stereo not drawn): the inhibition result was “inactive”. For `CC(C)C(=O)Nc1cccc(NC(=S)NC(=O)C(c2ccccc2)c2ccccc2)c1`, the inhibition is 24% (active). In the case of `COc1ccc(C(=O)C2CCCN(C(=O)c3cc(C)on3)C2)cc1F` (stereo not drawn) it was “inactive”; in that of `Cc1ccc(-c2csc(NCCc3nc4cc(Cl)c(Cl)cc4n3CCOCCO)n2)cc1`, 36% (active); in that of `CCOC(=O)CSc1nc2c(sc(=S)n2CCc2ccccc2)c(=O)n1Cc1ccco1`, 35.5% (active).

For `O=C(Nc1ccc(S(=O)(=O)N2CCCCC2)cc1)C1CCN(C(=O)c2ccc(F)cc2)CC1`, the inhibition result was “inactive”. In the case of `COc1ccc(/C=C2\CCc3ccccc3C2=O)c(OC)c1OC`, the inhibition result is “inactive”.

As to `Cc1cc(C)cc(OCC(=O)Nc2cc(NC(=O)COc3cc(C)cc(C)c3)cc(C(=O)O)c2)c1`, the inhibition entry is “inactive”.

As for `Cc1ccc(Cn2ccc(NC(=O)c3cc(C(C)C)on3)n2)cc1`, the inhibition entry is “inactive”. Next, `Cc1cc(C=O)c(C)n1-c1ccc(NC2CCCCC2)c([N+](=O)[O-])c1`: 55% (active); `COCCN(C(=S)Nc1cccc(Cl)c1C)C(C)c1ccco1` (stereo not drawn): “inactive”; `Cc1ccccc1CSCCNC(=O)c1ccc(N(C)S(=O)(=O)c2ccccc2)cc1`: “inactive”. Next, `COc1ccc(CCNC(=O)c2ccccc2OCc2ccccc2)cc1`: 40% (active); `CCCC(=O)n1nc(NCc2ccc(OC)cc2)nc1NCc1ccc(OC)cc1`: “inactive”.

For `Cc1ccc(C(=O)c2c(NC(=O)c3ccccc3)sc(C)c2C)cc1`, the inhibition result is “inactive”. Consider `Cc1cccc(NC(=O)N(Cc2cc3cc(C)cc(C)c3[nH]c2=O)CC2COCCO2)c1` (stereo not drawn), for which the inhibition result was “inactive”. Next, `Brc1ccc(C2CC(c3ccccc3)=Nc3ccccc3N2)cc1` (stereo not drawn): 34.5% (active); `COc1ccc(C2CC(c3cccs3)=NN2c2ccccc2)cc1` (stereo not drawn): 34% (active). Next, `CCOc1ccc2[nH]c(=O)c(CN(Cc3nnnn3CCc3ccccc3)CC3CCCO3)cc2c1` (stereo not drawn): “inactive”; `Clc1ccc(CSc2nnc(/C=C/c3ccccc3)o2)c(Cl)c1`: “inactive”. In the case of `Cc1ccc(N2CCN(S(=O)(=O)c3ccc(F)cc3)CC2)c(C)c1` it was “inactive”; in that of `CN(C)c1ccc(C(CNC(=O)c2ccc(F)cc2)c2c[nH]c3ccccc23)cc1` (stereo not drawn), 39% (active). With `O=C(N/N=C/c1ccccn1)c1cccc(NC(=O)c2ccc(Cl)cc2)c1`, the inhibition was 22.5% (active). In the case of `Cc1ccc(C(=O)/C=C/c2c(C)nn(-c3ccccc3)c2Cl)cc1` it was “inactive”. `Cc1ccc(CN(N=Nc2nonc2N)c2nonc2N)c(C)c1`: the inhibition was 43.5% (active). With `CCN(CC)S(=O)(=O)c1ccc(N(C)Cc2ccc(C(F)(F)F)cc2)nc1`, the inhibition was 39.5% (active). Turning to `CC1CCN(C(=S)c2ccc(-c3ccc(Cl)cc3Cl)o2)CC1`, the inhibition entry was “inactive”. Next, `CCOC(=O)N/N=C/c1cn(Cc2ccccc2Cl)c2ccccc12`: 25.5% (active); `Cc1cc2ccccn2c1C(=O)c1cccc(S(=O)(=O)N2CCOCC2)c1`: “inactive”. In the case of `COC(=O)c1cccc(C(=O)N2CCCC(Nc3ccc4c(c3)OCCO4)C2)c1` (stereo not drawn) it was “inactive”; in that of `Cn1nc(-c2ccccc2)c(CSc2cccc(Cl)c2)c1Cl`, 38% (active). In the case of `O=C(CSCc1ccc(Cl)cc1)N1CCN(Cc2ccc3c(c2)OCO3)CC1` it was “inactive”; in that of `CC1CCN(C(=O)c2ccc(CSc3ccc(Cl)cc3)cc2)CC1`, 36% (active).

Consider `Cc1nc(N2CCN(c3ccccn3)CC2)c2c(C)c(C(=O)Nc3ccc(F)c(Cl)c3)sc2n1`, for which the inhibition is 24.5% (active). For the compound `O=c1cc(CN2CCN(c3cccc(Cl)c3)CC2)c2cc3c(cc2o1)CCCC3`, the inhibition result was “inactive”. In the case of `COC(=O)c1sc(-c2ccc(C(C)(C)C)cc2)cc1NC(=O)/C=C/C(=O)O` it was “inactive”; in that of `Cc1cc(Oc2ccc(Cl)cc2)nc(SCC(=O)c2ccccc2)n1`, 28% (active). For `Cc1cccc(N2CCN(C(=O)c3cccc(S(=O)(=O)N4CCc5ccccc5C4)c3)CC2C)c1` (stereo not drawn), the inhibition result was “inactive”. Next, `COc1ccccc1N1CCN(c2ncnc3sc(C)c(-c4ccccc4)c23)CC1`: “inactive”. Next, `O=C(COC(=O)c1ccccc1)Nc1ccccc1Sc1ccccc1`: 34.5% (active). Turning to `CCOc1ccc(C2c3[nH]c4ccccc4c3CCN2Cc2cccn2-c2ncccn2)cc1` (stereo not drawn), the inhibition was 25.5% (active).

With `CCOc1ccccc1NC(=O)C1CCCN(S(=O)(=O)c2ccccc2)C1` (stereo not drawn), the inhibition entry was “inactive”.
